# PHOSPHO1 inh: PubChem AID 1565 | Phosphoethanolamine/phosphocholine phosphatase (Homo sapiens), Q8TCT1 | recombinant PHOSPHO1, absorbance phosphatase assay | inhibition, % at 13.3 µM | 290,000 tested, 1.1% active; in the data active = inhibition above about 60%
# CHT allo act: CHT positive allosteric modulators, primary screen, cell-based, membrane potential dye, choline EC20; High affinity choline transporter 1 (Homo sapiens), Q9GZV3; CHT-expressing cells; hits give high values; LV-AA mutant CHT in HEK293 cells; B-score at 10 µM; 310,000 tested, 0.49% active;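 active = initial fluorescence not abnormally high and integrated response B-score, plate-corrected, over 3 SD above library mean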
# Target sequence (Q9GZV3 whole entry, looked up): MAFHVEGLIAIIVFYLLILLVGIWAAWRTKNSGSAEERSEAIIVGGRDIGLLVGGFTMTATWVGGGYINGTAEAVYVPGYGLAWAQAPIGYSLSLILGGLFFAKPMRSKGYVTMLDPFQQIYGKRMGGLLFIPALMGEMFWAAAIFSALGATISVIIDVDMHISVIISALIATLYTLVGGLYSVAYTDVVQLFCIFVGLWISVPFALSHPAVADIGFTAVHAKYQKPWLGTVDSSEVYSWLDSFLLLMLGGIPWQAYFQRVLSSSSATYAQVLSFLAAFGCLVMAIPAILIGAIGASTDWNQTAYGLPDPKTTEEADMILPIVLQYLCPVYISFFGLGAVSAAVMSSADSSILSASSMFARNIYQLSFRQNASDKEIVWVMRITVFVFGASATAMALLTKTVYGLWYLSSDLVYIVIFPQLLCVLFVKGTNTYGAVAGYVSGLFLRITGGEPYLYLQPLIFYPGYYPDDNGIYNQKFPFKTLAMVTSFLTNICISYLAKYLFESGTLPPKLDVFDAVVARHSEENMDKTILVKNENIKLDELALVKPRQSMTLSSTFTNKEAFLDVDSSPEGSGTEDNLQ
# ANO1 activ: TMEM16A chloride channel activators or potentiators, primary screen, cell-based, HTS; HEK293 TMEM16A/YFP-H148Q/I152L, iodide quench fluorescence; hits give low values; B-score at 10 µM; AID 623877, 2012; 340,000 tested, 0.3% active; Anoctamin-1 (Mus musculus), Q8BHY3;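 active = fluorescence-ratio B-score plate-corrected deviation score at least 3 library SD below zero, with starting fluorescence score within 5 deviations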;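 note: channel opened by trigger with iodide after compound preincubation; score built on the fluorescence ratio of max minus min over baseline; more negative score means more quench and so TMEM16A activation or potentiation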
# CHT inh: inhibitors of human choline transporter CHT; High affinity choline transporter 1 (Homo sapiens), Q9GZV3; CHT-expressing cells, membrane potential dye, choline response; hits give low values; B-score at 10 µM; 310,000 tested, 0.86% active;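 active = B-score over 3 SD under the library average, and starting fluorescence ratio not unusually high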;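 note: choline stimulus applied at its EC90 after an EC20 pre-addition; B-score computed on integrated fluorescence ratio after choline addition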
# TMEM16A inh: TMEM16A chloride channel inhibitors, primary screen, cell-based, HTS; HEK293 TMEM16A/YFP iodide influx fluorescence, ionomycin; normalized B-score (activity score, 25-100; higher = stronger inhibition) at 10 µM; Anoctamin-1 (Mus musculus), Q8BHY3; AID 588511, 2011; 310,000 tested, 1.2% active;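 active = ratio plate-corrected score three or more library SD toward inhibition, starting fluorescence score within five deviations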;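 note: score derived from kinetic fluorescence span divided by baseline fluorescence per well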
# HDAC3 inh: HDAC3 deacetylase inhibitors, primary screen, biochemical, fluorescence, cell-free homogeneous; Histone deacetylase 3 (Homo sapiens), O15379; inhibition, % at 8.3 µM; 320,000 tested, 0.15% active; recombinant HDAC3, fluorogenic peptide/trypsin coupled; AID 2718, 2010; in the data active = inhibition above about 26%, passing the limit was not always enough
# CHT act confirm: CHT activators, confirmation, cell-based, membrane potential dye, duplicate. shares compounds with CHT allo act. CHT-expressing cells, membrane potential dye fluorescence (FDSS); % of choline EC20–EC90 response window; HEK293 expressing CHT LV-AA mutant; choline added at its EC20. activation, % at 10 µM. 2,500 tested, 91% active. AID 504833, 2011;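 active = primary screen active, with duplicate mean activation above negative control mean plus 3 SD, cut at about 11% in these data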
# HEK293 MP dye: membrane potential response in parental HEK293 cells, counter-screen for CHT activator project, cell-based, membrane potential dye. shares compounds with CHT allo act. membrane potential dye fluorescence (FDSS); measured after EC20 choline addition. ratio readout change at 10 µM, hits read low. 2,500 tested, 62% active;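 active = duplicate-averaged ratio beyond 3 SD from buffer wells, up or down, though filed actives are nearly all decreases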
# TMEM16A reconf: TMEM16A chloride channel inhibitors, confirmation, cell-based, re-confirmation; inhibition, % at 10 µM; shares compounds with TMEM16A inh; 2,300 tested, 39% active; AID 652189, 2013; HEK293 TMEM16A/YFP-H148Q, iodide quench fluorescence; ionomycin added to raise cell calcium;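 active = mean duplicate percent inhibition, scaled so buffer wells are 0 and the reference blocker 100, over three buffer SD above buffer mean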
# TMEM16A Ca cntr: calcium mobilization in TMEM16A/YFP HEK293 cells, confirmation, counter-screen for TMEM16A inhibitor project | shares compounds with TMEM16A inh | Fluo4 calcium mobilization | calcium response (% of ionomycin), % at 10 µM | 2,300 tested, 2% active | AID 652231, 2013;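 active = duplicate-averaged calcium signal over 20% of the ionomycin maximum, relative to buffer baseline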;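 note: each well's signal is peak minus trough fluorescence divided by its pre-addition baseline; 0% = buffer wells and 100% = ionomycin wells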
# YFP-HEK293 quench: iodide YFP quench changes in parental YFP-HEK293, counter-screen for TMEM16A inhibitor project, cell-based. 2,300 tested, under 10 active. ionomycin. shares compounds with TMEM16A inh. YFP ratio F(max-min)/F0 at 10 µM. AID 652233, 2013;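 active = yellow fluorescent protein signal ratio exceeding the buffer control mean by over 5 SD of those controls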;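 note: ratio is mean of duplicate wells from kinetic YFP trace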
# ClC-1 rat inh: ClC-1 chloride channel inhibition, selectivity assay for TMEM16A inhibitor project, cell-based, voltage-dependent ClC-1; shares compounds with TMEM16A inh; CHO ClC-1-YFP, iodide influx fluorescence quench; iodide control reads 0, buffer control 100; ratio percent, % at 10 µM; 2,300 tested, under 10 active;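 active = duplicate-mean ratio percent above the mean of iodide-only control wells, which defines zero, plus 5 of their SD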;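 note: higher percent means stronger block of ClC-1 iodide influx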
# An asterisk follows results filed as active; i = inactive; · = not tested or not shown. Hits are enriched below; roughly 3.2% of the tested compounds scored in any of these assays.
SMILES,PHOSPHO1 inh,CHT allo act,ANO1 activ,CHT inh,TMEM16A inh,HDAC3 inh,CHT act confirm,HEK293 MP dye,TMEM16A reconf,TMEM16A Ca cntr,YFP-HEK293 quench,ClC-1 rat inh
CCOc1ccc(NC(=O)COC(=O)CCS(=O)(=O)c2ccc(C)cc2)cc1,46.4,i,i,i,i,0.6,·,·,·,·,·,·
CC(C)Cc1nc(N2CCN(C(=O)c3ccco3)CC2)c(C#N)c2c1CCCC2,26.3,i,i,i,25*,-2.8,·,·,i,i,-1.25,-10.0
CC1=NN(c2ccccc2)C(=O)/C1=C/c1cc(C)n(C2CC2)c1C,47.1,i,i,i,i,2.4,·,·,·,·,·,·
Cc1cc(C)nc(/N=C(\N)Nc2ccc(SC(F)F)cc2)n1,11.1,i,i,i,100*,-2.2,46.2*,-49*,i,32.0%*,-0.978,-6.0
CCN(Cc1ccncc1)Cc1cn(C)nc1-c1ccc(Oc2ccccc2)cc1,32.2,i,i,i,100*,3.6,19.2*,i,i,i,-1.19,-5.5
CCCc1nc2c(C)cc(C)cc2c(N)c1CC,-4.0,7.08*,i,i,i,-7.1,44.2*,-38.2*,·,·,·,·
CCOc1ccc(N2C(=O)CC(NCC#N)C2=O)cc1 (centres undefined),30.2,i,i,i,25*,-5.9,·,·,i,i,-1.12,-5.0
Cc1c(O)cc2n(c1=O)-c1ccc(Cl)cc1C2(C)C,8.0,i,i,i,i,-2.3,·,·,·,·,·,·
C/C(=N/NC(=O)CNC(=O)/C=C/c1ccccc1)c1ccco1,22.6,i,i,i,i,5.4,·,·,·,·,·,·
COc1ccc(Nc2nc3nonc3nc2N2CCCCC2)cc1,24.0,i,i,i,i,1.7,·,·,·,·,·,·
CC[C@H]1CN2CCc3cc(OC)c(OC)cc3C2C[C@@H]1C[C@H]1NCCc2cc(OC)c(OC)cc21 (some centres undefined),·,13.8*,i,i,i,·,41.3*,-43.4*,·,·,·,·
CCN(CCCNC(=O)c1c(C)cc(=O)oc1C)c1ccccc1,-6.1,i,i,i,25*,-2.5,·,·,i,i,-1.18,-10.0
CC(Oc1ccc(Cl)cc1)C(=O)Nc1ccc(S(=O)(=O)Nc2nccs2)cc1 (centres undefined),19.4,i,i,i,i,2.8,·,·,·,·,·,·
NS(=O)(=O)c1ccc(N2N=C(c3ccccc3)CC2c2cccc(F)c2)cc1 (centres undefined),8.3,i,i,i,i,-179.6,·,·,·,·,·,·
COc1ccc2cc(C(=O)C3CCCN(C(=O)c4cnccn4)C3)ccc2c1 (centres undefined),36.4,i,i,i,i,-24.1,·,·,·,·,·,·
COC(=O)CCCCC1SCC(NC(=O)c2ccccc2)C1OC(C)=O (centres undefined),28.8,i,i,i,i,3.1,·,·,·,·,·,·
COC(=O)c1ccc(COc2cccc3c2CCN(Cc2cccc(C)c2)C3=O)o1,-0.6,i,i,i,25*,1.6,·,·,19.0%*,i,-1.15,-4.0
Cc1cccc(N(C)S(=O)(=O)c2ccc(-c3cc(C)no3)s2)c1,14.6,i,i,i,25*,1.7,39.4*,i,i,i,-0.883,-7.5
CCCCN(CCCC)CP(=O)(c1ccccc1)c1ccccc1,11.3,8.87*,i,i,i,-5.8,30.5*,i,·,·,·,·
NC(=O)c1ccsc1NC(=O)COC(=O)Cc1cccc2ccccc12,-2.0,i,i,i,25*,6.9,·,·,45.0%*,i,-0.722,-12.5
Cc1sc2c(=O)n3c(nc2c1C(=O)NCCCN1CCOCC1)CCCCC3,6.7,6.9*,i,i,100*,-4.5,50.7*,-40.1*,i,i,-0.948,-10.0
Cc1ccc(C(=O)N2c3ccccc3N(Cc3ccccc3)C(=O)C2(C)C)cc1,-11.4,i,i,i,100*,0.5,·,·,24.5%*,i,-0.974,-9.5
CCC1(CC)NC(=S)NC1=S,·,·,i,·,·,·,·,·,·,·,·,·
O=C(NC1(C(F)(F)F)Oc2ccccc2O1)N1CCCC1,16.9,6.62*,i,i,100*,4.8,0.5,i,i,i,-1,3.5
COC(=O)c1ccc(COc2cccc3c2CCN(Cc2ccccc2)C3=O)o1,-17.3,i,i,i,i,0.7,·,·,·,·,·,·
SMILES,PHOSPHO1 inh,CHT allo act,ANO1 activ,CHT inh,TMEM16A inh,HDAC3 inh,CHT act confirm,HEK293 MP dye,TMEM16A reconf,TMEM16A Ca cntr,YFP-HEK293 quench,ClC-1 rat inh
O=C1c2ccccc2C(=O)N1CC1CO1 (centres undefined),·,·,i,·,·,·,·,·,·,·,·,·
COc1cc(C(=O)N2CCN(c3ncnc4sc(C)c(C)c34)CC2)cc(OC)c1OC,-8.1,i,i,i,25*,8.7,·,·,i,i,-1.01,-15.0
COC1=C(Nc2ccc(OC)cc2)C(=O)c2ccccc2C1=O,0.2,6.51*,i,i,i,2.5,11.8*,-64.5*,·,·,·,·
O=C(CSc1nnc(-c2ccc(Cl)cc2)n1Cc1ccco1)Nc1ccc2c(c1)OCCO2,29.7,i,i,i,i,-2.2,·,·,·,·,·,·
COc1cccc(CNC(=O)CCC2CCCN(c3cc(C)nc(N(C)C)n3)C2)c1 (centres undefined),36.6,i,i,i,i,-1.7,47.9*,-39.7*,·,·,·,·
O=C(O)CSc1cccc[n+]1[O-],-2.3,i,i,i,i,-1.3,·,·,·,·,·,·

# Assay outcomes as filed in PubChem BioAssay.
